# Measured values taken from publication PMC4336329 (PLoS ONE, 2015).
# Screen size: about 310,000 compounds; about 14,000 (4.5%) showed an effect of 50% or more. Effects have a minus sign here. Only a selection was taken, and strong results are over-represented in it overall.
# Target: human ether-à-go-go-related gene (hERG) potassium channel (human, UniProt Q12809)
# Assay: primary screen, population patch clamp on CHO cells stably expressing hERG; higher = less effect of the substance
# 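Note: peak tail current of the secondary pulse compared with the same well before compound.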
# Chain of human ether-à-go-go-related gene (hERG) potassium channel (Q12809 whole entry, looked up): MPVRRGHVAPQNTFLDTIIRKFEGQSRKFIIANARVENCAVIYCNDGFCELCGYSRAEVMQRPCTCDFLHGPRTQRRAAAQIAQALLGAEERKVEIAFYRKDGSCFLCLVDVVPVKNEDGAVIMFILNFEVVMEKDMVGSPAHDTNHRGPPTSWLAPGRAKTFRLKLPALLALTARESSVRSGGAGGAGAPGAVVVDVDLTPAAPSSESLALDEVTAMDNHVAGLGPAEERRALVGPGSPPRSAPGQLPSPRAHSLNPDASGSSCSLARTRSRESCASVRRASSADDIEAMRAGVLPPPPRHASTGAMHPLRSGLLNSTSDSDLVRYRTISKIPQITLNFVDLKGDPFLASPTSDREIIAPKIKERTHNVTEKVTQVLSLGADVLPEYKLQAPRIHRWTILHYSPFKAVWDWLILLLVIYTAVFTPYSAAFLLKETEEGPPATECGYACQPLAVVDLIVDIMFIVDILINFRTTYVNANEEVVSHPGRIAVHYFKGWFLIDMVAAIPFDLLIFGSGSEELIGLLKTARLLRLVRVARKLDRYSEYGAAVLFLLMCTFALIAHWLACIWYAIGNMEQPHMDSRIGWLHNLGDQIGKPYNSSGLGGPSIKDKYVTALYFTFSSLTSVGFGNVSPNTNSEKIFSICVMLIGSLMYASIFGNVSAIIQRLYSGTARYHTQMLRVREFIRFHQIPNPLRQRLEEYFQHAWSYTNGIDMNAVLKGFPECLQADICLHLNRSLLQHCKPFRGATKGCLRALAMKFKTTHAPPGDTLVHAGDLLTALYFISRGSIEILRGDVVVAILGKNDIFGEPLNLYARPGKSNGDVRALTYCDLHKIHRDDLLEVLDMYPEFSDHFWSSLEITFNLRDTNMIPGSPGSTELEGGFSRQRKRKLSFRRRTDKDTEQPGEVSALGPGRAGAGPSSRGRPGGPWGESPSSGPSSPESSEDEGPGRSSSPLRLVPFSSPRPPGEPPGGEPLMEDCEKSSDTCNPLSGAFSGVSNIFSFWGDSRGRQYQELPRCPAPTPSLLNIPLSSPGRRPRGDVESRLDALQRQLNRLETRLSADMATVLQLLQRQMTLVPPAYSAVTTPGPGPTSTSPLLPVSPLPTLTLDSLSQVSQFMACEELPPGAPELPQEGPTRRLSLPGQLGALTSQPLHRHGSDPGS
row,Compound,"hERG current change (%, negative = inhibition) at 10uM [%]"
1,CCOc1ccc(-n2nnnc2-c2nc3ccccc3s2)cc1,11.9
2,COc1cc(-c2[nH]ncc2CN2CCSCC2)cc(OC)c1OC,-9.26
3,Cn1c(CSc2nc3ccccc3s2)nnc1SCC(=O)NCc1cccnc1,-5.4
4,Cc1ccc2nc(N(CCCN(C)C)C(=O)CCc3ccccc3)sc2c1.Cl,-66
5,O=C(NCCc1ccccc1)c1c(O)c2cccc3c2n(c1=O)CC3,1.79
6,C/C(=N\NC(=S)Nc1cc(S(=O)(=O)N2CCOCC2)ccc1Cl)c1ccc(N2CCOCC2)cc1,6.22
7,Cc1cccc(CN2C3=NCCCN3c3ccccc32)c1.Cl,-57.4
8,CN(CCNC(=O)C1CC(=O)N(c2ccc(F)c(Cl)c2)C1)Cc1ccccc1 (stereo not shown),-52.5
9,CNC(=S)N/N=C/c1cn(CCOc2cccc(OC)c2)c2ccccc12,3.42
10,COc1ccc(C(CNC(=O)c2cccc(S(=O)(=O)N3CCCC3)c2)N2CCCC2)cc1 (stereo not shown),-22.9
11,CCN1CCN(S(=O)(=O)c2cccc3nsnc23)CC1,-5.57
12,O=C(O)C(=O)O.O=C1CCCN1CN1CCCCC1,0.00358
13,O=C(N/N=C/c1cc(Br)cc(Br)c1O)c1ccncc1,15.6
14,O=C(Nc1ccc2c(c1)OCO2)Nc1ccc(Br)cn1,3.01
15,COc1cc2nc(SCc3ccc(F)cc3)n(Cc3cccs3)c(=N)c2cc1OC,0.564
16,CCCCCn1c(SCC#N)nc2cc(C(=O)NCC3CCCO3)ccc2c1=O (stereo not shown),-52.7
17,Fc1ccc(N/N=C/c2ccncc2)c(F)c1,-9.23
18,CC(=O)Nc1ccc(Nc2nc(C)nc3c2oc2ccccc23)cc1,13.4
19,COC(=O)N/N=C/c1ccc(-c2ccc(C)c(Cl)c2)o1,-6.4
20,CCOC(=O)C1CCCN(C(=O)c2cc(-c3ccncc3)nc3ccccc23)C1 (stereo not shown),-32.4
21,CCOC(=O)C1CCN(C2=NC(=O)/C(=C/c3ccc(O)cc3)S2)CC1,-67.1
22,Cc1cccc(CS(=O)(=O)c2ncc(CO)n2C)c1,16

row,Compound,"hERG current change (%, negative = inhibition) at 10uM [%]"
1,CC(NC1CCCCC1)C(=O)NN=C(c1ccccc1)c1ccccc1 (stereo not shown),-32.1
2,Cc1ccc(CC(=O)O/N=C(\N)Cc2ccc([N+](=O)[O-])cc2)cc1,0.827
3,O=C(C(Cl)Cl)N1CCN(Cc2ccccc2)CC1,-4.72
4,CC1(c2ccccc2)CC(C)(C)N2C(=O)C(=O)c3cccc1c32 (stereo not shown),19.6
5,Cc1occc1C(=O)/C(C#N)=C/c1ccc(O)c(Br)c1,6.16
6,CCN(c1ccccc1)S(=O)(=O)c1ccc(C(=O)NCC2(N(C)C)CCCCC2)cc1,-57.8
7,Cc1cc(C)cc(-n2c3nc4ccccc4nc3c3c(=O)n(Cc4ccco4)cnc32)c1,6.26
8,Cl.c1ccc(CN2C3=NCCCN3c3ccccc32)cc1,-57.5
9,Cc1ccc(N(C(=O)CNC(=O)c2ccco2)C(C(=O)NC2CCCC2)c2ccncc2)c(C)c1 (stereo not shown),14.6
10,O=C(NCc1nc2ccccc2[nH]1)C1=C[C@H](c2coc3ccccc3c2=O)C[C@H](OCc2ccc(CO)cc2)O1,-21.5
11,CCCC(=O)Nc1cccc(NC(=O)c2ccc3c(c2)OCCO3)c1,5.87
12,CCOC(=O)N1CCN(Cc2nc3cc([N+](=O)[O-])ccc3n2C)CC1,-24.5
13,Cn1c(=NC(=O)C2CC2)sc2cc(F)cc(F)c21,-12.3
14,O=C(c1ccco1)N1N=C(c2ccc(Br)cc2)CC1c1ccco1 (stereo not shown),18.5
15,CCC1CCCCN1C(=O)Nc1cccc(NC(=O)N2CCCCC2CC)c1 (stereo not shown),9.57
16,CC1CCCC(NC(=O)c2cccc(N3CCCC3=O)c2)C1C (stereo not shown),-13.5
17,Cc1nc2ccccc2c2oc(C(=O)N3CCC(C)CC3)cc12,-30.5
18,c1ccc(-c2nc(N3CCCCCC3)c3ccccc3n2)nc1,-77.5
19,COc1cccc(N/N=C/c2cccc(Br)c2O)c1,-11.1
20,COc1ccccc1NC(=O)CON=C(N)CC(=O)NC1CCCCC1,-1.99
21,COc1ccc(/C=N/NC(=O)c2cccnc2)cc1O,11.1
